The panel holds about 79,000 compounds, 15% with a hit somewhere; the sample as a whole holds those more often. Values without a mark were called inactive. Active and inactive are the calls of the source. Cut-off read from the data, not from the text of the source: active = growth inhibition above about 70%; inactive = the rest.

From PubChem BioAssay (NCI) come the findings set out here.

Assay [1] is described as follows: NCI Yeast Anticancer Drug Screen. Data for the rad50 strain (AID 155).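 Note: 0% = growth of vehicle-only cultures of the same strain.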 The settings on record: S. cerevisiae rad50 strain growth inhibition; at 50.0 µM; hits give high values. The gist of the method: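 Relative growth inhibition (compound vs vehicle) was measured in yeast with a defined repair-gene alteration.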
Assay [2] is described as follows: NCI Yeast Anticancer Drug Screen. Data for the mec2-1 strain (AID 157). The settings on record: S. cerevisiae mec2-1 strain, at 50.0 µM, hits give high values. In a few lines:
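Vehicle-treated cultures served as reference for growth inhibition of compound-exposed mec2-1 yeast.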

Assay [3] is described as follows: NCI Yeast Anticancer Drug Screen. Data for the sgs1 mgt1 strain (AID 161).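 Note: 0% = growth of cultures given vehicle only.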 The note with it: S. cerevisiae sgs1 mgt1 strain, at 50.0 µM, hits give high values. The gist of the method: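 Test agents were incubated with a DNA-repair-mutant yeast strain. Growth was then read and compared against vehicle-treated controls.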
A short description of assay [4]: NCI Yeast Anticancer Drug Screen. Data for the cln2 rad14 strain (AID 165).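 Note: 0% = growth equal to vehicle treated cultures.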 The settings on record: S. cerevisiae cln2 rad14 strain, at 50.0 µM, hits give high values. The gist of the method:
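Each compound was tested on cln2 rad14 yeast. Inhibition of growth was calculated against vehicle-exposed controls.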

Assay [5] in a line: NCI Yeast Anticancer Drug Screen. Data for the bub3 strain (AID 167). The settings on record: S. cerevisiae bub3 mutant strain, at 50.0 µM, hits give high values. In a few lines:
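Screening used yeast with an engineered genetic alteration affecting cell cycle control. Compound-exposed cultures were compared with vehicle cultures, and reduced growth was taken as inhibition.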

Assay [6] can be described thus: NCI Yeast Anticancer Drug Screen. Data for the mlh1 rad18 strain (AID 175). The note with it: S. cerevisiae mlh1 rad18 strain growth inhibition; at 50.0 µM; hits give high values. In a few lines:
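Vehicle-treated cultures served as the reference for growth inhibition in a yeast strain carrying DNA damage repair alterations exposed to each compound.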

In the case of `C=C1c2nc3ccccc3n2C=C(c2ccc(Cl)cc2)N1c1ccccc1`, the growth inhibition was -4.65% in assay [1]; 23.4% in assay [2]; -10.7% in assay [3]; 9.7% in assay [4]; -1.6% in assay [5]; 33.5% in assay [6].

With `COC1OC(COS(C)(=O)=O)C(OS(C)(=O)=O)C(OC(=O)c2ccccc2)C1OS(C)(=O)=O` (stereo not given), the growth inhibition in assay [1] is -6.25%; in assay [2] it was 8%; in assay [3] it was -9.6%; in assay [4] it was 1.15%; in assay [5] it was -0.85%; in assay [6], 20.6%.

For the compound `CCOC(=O)CCCCCCCCCCCCCCCCC(=O)OCC`, the growth inhibition was 30.9% in assay [1]; -31.9% in assay [2]; -14.2% in assay [3]; 19.5% in assay [4]; 7.75% in assay [5]; 8.9% in assay [6].

Turning to `c1ccc2[nH]c(CN3CCCCC3)cc2c1`, the growth inhibition was 7.15% in assay [1]; -10.1% in assay [2]; -8.95% in assay [3]; -18.8% in assay [4]; -13.2% in assay [5]; 11.8% in assay [6].

For `CCCC(=O)Nc1cn(COC)c(C(=O)N2C[C@@H]3C[C@]34C2=CC(=O)c2[nH]cc(C)c24)n1`, the growth inhibition in assay [1] is 28.2%; in assay [2] it was 20.4%; in assay [3], 34.4%; in assay [4], 14.2%; in assay [5], 26.2%; in assay [6] it was 50.8%.

As for `Cc1nc2ccccc2c(=O)n1NC(=O)c1ccccc1O`, the growth inhibition in assay [1] was -7.45%; in assay [2] it was -53.6%; in assay [3] it was -7.6%; in assay [4] it was 11.5%; in assay [5], -4.1%; in assay [6], 17.1%.

Regarding `N#Cc1ccccc1/C=N/O`, the growth inhibition in assay [1] was 0.15%; in assay [2], -6.55%; in assay [3], -8.75%; in assay [4], 0.95%; in assay [5] it was -18.4%; in assay [6] it was -14.1%.

In the case of `Cc1cc(C)cc(NC(N)=S)c1`, the growth inhibition was 11.8% in assay [1]; -0.25% in assay [2]; 6.9% in assay [3]; -5.3% in assay [4]; 10.6% in assay [5]; 11.7% in assay [6].

Take `COC(=O)C1=C(C)NC(C)=C(C(=O)OC)C1c1cccc(N=O)c1`: the growth inhibition in assay [1] was 9.85%; in assay [2], 6.5%; in assay [3] it was 13.3%; in assay [4], 4.4%; in assay [5] it was 26.6%; in assay [6], 78.2% (active).

Take `N#Cc1nnc2cc(-c3ccccc3)nn2c1-c1ccco1`: the growth inhibition was 27.9% in assay [1]; 11.2% in assay [2]; 16.3% in assay [3]; 35.5% in assay [4]; 28.1% in assay [5]; 31.4% in assay [6].

With `N#Cc1c(C#N)c(-c2cccc([N+](=O)[O-])c2)n(-c2ccccc2)c1N`, the growth inhibition is 15.9% in assay [1]; 15.5% in assay [2]; -35.6% in assay [3]; 2.15% in assay [4]; -16.6% in assay [5]; -16.5% in assay [6].

Turning to `CC1(c2ccco2)CCC(=O)CC1=O` (stereo not given), the growth inhibition in assay [1] was 4.2%; in assay [2], 4.25%; in assay [3], 4.1%; in assay [4] it was 11.2%; in assay [5] it was -12.9%; in assay [6] it was 1.1%.

With `O=C(c1ccccc1)n1c2ccccc2c2ccccc21`, the growth inhibition in assay [1] is 9.55%; in assay [2], -3.3%; in assay [3] it was 17.6%; in assay [4], -1%; in assay [5], 26.2%; in assay [6] it was 26.2%.

Regarding `C=C1C(=O)OC2/C=C(/CO)C3(O)CC(O)C(C)(CC(OC(=O)/C(C)=C/C)C12)O3` (stereo not given), the growth inhibition in assay [1] is 7.2%; in assay [2], -13.9%; in assay [3] it was 14.9%; in assay [4], 17.4%; in assay [5] it was 0.85%; in assay [6], -27.2%.

Regarding `C=CCc1cc(C(C)=O)ccc1O`, the growth inhibition in assay [1] was 2.75%; in assay [2], -14.5%; in assay [3], -9.75%; in assay [4], -19.2%; in assay [5] it was -8.95%; in assay [6], -11.7%.

For the compound `O=c1c2ccccc2nc(-c2ccccc2)n1NC(=S)Nc1cccc(Cl)c1`, the growth inhibition was 7.45% in assay [1]; -27.1% in assay [2]; 3.65% in assay [3]; -71.7% in assay [4]; 28.7% in assay [5]; 0.55% in assay [6].

As to `CN(C)c1ccc(-c2cccc[n+]2C)cc1`, the growth inhibition was -12.8% in assay [1]; 12.2% in assay [2]; 3.05% in assay [3]; 3.25% in assay [4]; 0.1% in assay [5]; 25.7% in assay [6].

Regarding `CCN(CC)CC(O)c1ccc2c(ccc3ccccc32)c1` (stereo not given), the growth inhibition was 12.5% in assay [1]; -5% in assay [2]; 9.2% in assay [3]; -32% in assay [4]; -3.45% in assay [5]; 12% in assay [6].

Regarding `N#CCC(c1ccccc1)(c1ccccc1)c1ccccc1`, the growth inhibition in assay [1] was 46.4%; in assay [2], 34.8%; in assay [3], 45.9%; in assay [4], 37.1%; in assay [5], 52.4%; in assay [6], 39.6%.

Regarding `CCc1cc2c(cc1COC(C)=O)C(C)(C)CCC2(C)C`, the growth inhibition in assay [1] was -10.8%; in assay [2], -19.4%; in assay [3] it was 5.5%; in assay [4] it was -13.8%; in assay [5] it was 4.3%; in assay [6] it was -31.9%.
